An excerpt weighted towards active compounds, which were near 3.8% of everything screened.
Ecoli rRNA inh – reduced GFP signal of wild-type E. coli, primary screen, bacterial rRNA inhibitor project, GFP/RFP fluorescence, OD600, single point; 350,000 tested, 1.6% active; GFP signal change (wild-type ribosome), % (no concentration beside the values); E. coli WT GFP vs humanized-ribosome RFP mutants, 24 h; active compounds read low; DMSO median 0, no signal -100; AID 720706, 2013;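 active means significant combined selectivity score with lowered wild-type GFP, culture density cut under 30%, mutant RFP and density less affected; inactive means any of these conditions unmet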
FGF22 binding – binders of human FGF22 protein, primary screen, FGF22 synaptogenesis inhibitor project, biophysical, thermal shift, single point; Fibroblast growth factor 22 (Homo sapiens), Q9HCT0; recombinant FGF22 thermal shift, SYPRO orange fluorescence; percent of sucrose octasulfate shift, DMSO zero; activity (Tm shift, normalised), % at 9.99 µM; 340,000 tested, 1.5% active; AID 651658, 2012;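 active means mean Tm shift, scaled 0 neutral to 100 positive control, at about 1.3% or above, every replicate too, limit read from the data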
Target sequence (Q9HCT0 whole entry, looked up): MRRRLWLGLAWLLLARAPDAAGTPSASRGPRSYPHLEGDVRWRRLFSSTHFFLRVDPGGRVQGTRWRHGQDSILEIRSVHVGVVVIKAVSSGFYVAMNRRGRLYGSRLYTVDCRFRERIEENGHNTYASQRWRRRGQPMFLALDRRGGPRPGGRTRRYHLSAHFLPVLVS
ADAM17 inh – ADAM17 inhibitors, primary screen, biochemical, QFRET; 370,000 tested, 0.83% active; recombinant ADAM17, EDANS/DABCYL FRET peptide cleavage; inhibition, % at 6.95 µM;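 active means inhibition above the mean of compounds lying between control limits plus 3 SD, set per campaign, cut at about 8.5% in these data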;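 further: 0% = DMSO-only wells as the low control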
KLK7 zymogen act – proKLK7 zymogen activators, primary screen, biochemical, fluorescence intensity; Kallikrein-7 (Homo sapiens), P49862; purified proKLK7, EDANS-DABCYL substrate fluorescence; 100% is mature enzyme control, 0% vehicle; activation, % at 7 µM; 370,000 tested, 0.9% active;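 active means activation above the mean of all tested compounds plus 3 SD, computed per campaign excluding outliers beyond control limits, cut at about 13% in these data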
Target sequence (P49862 whole entry, looked up): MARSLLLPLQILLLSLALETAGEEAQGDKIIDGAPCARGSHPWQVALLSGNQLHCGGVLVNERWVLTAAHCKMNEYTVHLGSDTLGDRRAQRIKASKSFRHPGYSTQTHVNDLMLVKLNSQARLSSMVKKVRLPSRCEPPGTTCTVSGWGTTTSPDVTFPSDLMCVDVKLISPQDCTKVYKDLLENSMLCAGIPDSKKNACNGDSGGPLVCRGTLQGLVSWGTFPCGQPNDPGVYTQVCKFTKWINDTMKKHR
ADAM10 inh – human ADAM10 inhibitors, primary screen, biochemical, QFRET, HTS. inhibition, % at 7 µM. recombinant ADAM10, EDANS/DABCYL FRET peptide cleavage, 3 h. AID 720582, 2013. 370,000 tested, 0.62% active;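 active means inhibition above a per-campaign cutoff equal to the mean of compounds falling between control-based bounds plus 3 SD, cut at about 20% in these data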;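 further: 0% = DMSO wells while the 100% control is not disclosed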
ADAM10 confirm – human ADAM10 inhibitors, confirmation, biochemical, QFRET, triplicate; 2,100 tested, 1% active; inhibition, % at 6.95 µM; ADAM10 QFRET peptide cleavage, EDANS fluorescence; shares compounds with ADAM10 inh; AID 743208, 2013;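 active means inhibition above about 20% chosen separately for each screening run, limit read from the data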;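 further: 0% = DMSO wells and 100% = marimastat wells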
ADAM17 counter – ADAM17 inhibitors, counter-screen for ADAM10 exosite inhibitor project, biochemical, QFRET, high throughput; shares compounds with ADAM10 inh; 2,100 tested, 0.5% active; AID 743214, 2013; inhibition, % at 6.95 µM; ADAM17 QFRET peptide cleavage, EDANS fluorescence;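 active means mean triplicate inhibition above the solvent-only control wells' mean plus 3 SD, cut at about 12% in these data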;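 further: 0% = DMSO wells and 100% = marimastat wells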
* marks the source's active call; other numbers are inactive results; / = no result shown.

SMILES	Ecoli rRNA inh	FGF22 binding	ADAM17 inh	KLK7 zymogen act	ADAM10 inh	ADAM10 confirm	ADAM17 counter
CCCNC(=O)N1C[C@H](O)COC[C@H]2O[C@H](CC(=O)NCc3ccc(Cl)c(Cl)c3)CC[C@@H]21	-1	0	/	/	/	/	/
Cc1ccc(S(=O)(=O)Nc2ccc(Cl)cc2)cc1NC(=O)c1cc2c(s1)CCCC2	/	/	10*	-1	24*	17	4
COCCCNC(=S)N1CCN(c2nc(C)nc3sc4c(c23)CCCC4)CC1	-35	0	-2	1	5	/	/
COc1cc(NC(=O)C(OC(=O)CNC(=O)c2ccccc2)c2ccccc2)cc(C(F)(F)F)c1 (centres undefined)	/	/	15*	/	29*	1	2
c1cnc2nc(-c3ccc4c(c3)OCO4)cn2c1	14	0	-38	9	-106	/	/
CNC[C@H]1OCCCC[C@@H](C)Oc2ccc(NC(=O)Nc3ccc(F)cc3)cc2C(=O)N([C@@H](C)CO)C[C@H]1C	1	0	/	/	/	/	/
O=C1CN(S(=O)(=O)c2ccccc2)C[C@H]2[C@@H](c3ccc(C#Cc4ccccc4)cc3)[C@H](CO)N12	0	/	/	/	/	/	/
O=C(Nc1ccc(C(O)(C(F)(F)F)C(F)(F)F)cc1)c1ccc(Cl)cc1	/	/	6	/	23*	2	1
Cc1cc(O)c(C(=O)/C=C/c2cccc([N+](=O)[O-])c2)c(=O)o1	2	0	-1	1	10	/	/
N#CCC(CNc1ncc(C(F)(F)F)cc1Cl)OC(=O)c1cccc([N+](=O)[O-])c1 (centres undefined)	/	/	8	0	21*	0	1
COc1ccc(OC(F)(F)F)cc1CC1(C)C(=O)Nc2ccc(-c3ccsc3)cc21 (centres undefined)	5	0	9	-1	26*	11	3
O=C(C(=O)N1CCC(CNS(=O)(=O)c2ccc(F)cc2)CC1)c1cc2ccccc2o1	-9	0	2	0	8	/	/
CCOc1ccccc1NC(=O)COC(=O)Cc1ccc(-c2ccccc2)cc1	-4	0	5	0	11	/	/
Cc1ccccc1S(=O)(=O)N1C(c2ccc(Cl)c(Cl)c2)CC=C(C(=O)O)C1c1cccc(Br)c1 (centres undefined)	-10	1	1	1	20*	2	0
O=C(Nc1ccc(OCC(F)(F)C(F)F)c(C(F)(F)F)c1)c1ccc(Cl)cc1	/	/	4	1	25*	10	3
OCCC1CN(Cc2cnn(-c3ccc(F)cc3)c2)CCN1Cc1ccsc1 (centres undefined)	19	0	1	0	0	/	/
COc1ccc(-c2[nH]c(-c3ccc(C)cc3)nc2SCC(=O)Nc2nccs2)cc1	-16	/	1	-1	20*	6	3
CC(C)C(=O)N(c1ccc2oc(=O)sc2c1)S(=O)(=O)c1cccs1	/	/	3	-1	22*	5	0
Cc1ccc(NCC(=O)Nc2cccc(S(=O)(=O)N(C)C)c2)cc1S(=O)(=O)N1CCCCCC1	0	42	8	0	24*	2	0
O=C(NNC(=S)Nc1ccc(Br)cc1)c1ccc(N2CCOCC2)c([N+](=O)[O-])c1	/	/	5	-1	21*	1	0
C[C@H](CO)N1C[C@H](C)[C@H](CN(C)S(C)(=O)=O)Oc2ccc(NS(=O)(=O)c3ccc(Cl)cc3)cc2CC1=O	2	0	/	/	/	/	/
CCO[C@H]1OC(C(=O)Nc2ccccc2)=C[C@@H](c2ccc(Br)cc2)[C@@H]1CCCO	-19	-1	9	0	24*	7	2
